The campaign covered roughly 68,000 compounds. About 2,700 (4%) showed an effect of 50% or more. This excerpt belongs to a sample that is enriched for strong results.

This test concerns Plasmodium berghei. In words: Screen against P. berghei liver stage (PbLuc), transformed with Luciferase, at 2uM. The format is functional, HepG2. The following applies: tested at 2 uM.
As to `CN(C)C[C@@H]1CN(C2CCN(c3ccccc3Cl)CC2)C[C@@H]1CO`, the INHIBITION is 32.26%.
Take `CCn1c(CN2CCC(O)(C(=O)OC)CC2)nc2c(F)cccc21`: the INHIBITION stood at 54.32%.
`COc1ccc(CN2CCOC(CCc3ccnc(N)c3)C2)cc1` (centres undefined): the INHIBITION was found to be -152.49%.
`Cc1ccc(N(Cc2ccco2)C(=O)Cc2cc(=O)n(C)[nH]2)cc1`: the INHIBITION is listed as -12.06%.
Turning to `COc1cc(N2CC[C@@H](O)[C@@H]2Cc2cccnc2)ncn1`, the INHIBITION was 32.21%.
Regarding `O=S1(=O)c2cccnc2OC(COc2ccccc2)CN1CC1CC1` (centres undefined), the INHIBITION is recorded as 22.01%.
Turning to `Cc1ccc(S(=O)(=O)NC(C)C#N)cc1Br` (centres undefined), the INHIBITION is recorded as -29.94%.
The same measure for `O=C(Nc1ccc(I)cc1C(=O)NCCN1CCOCC1)c1ccco1`: -54.79%; for `COC(=O)CCNC(=O)c1ccc(NC(=O)N(C)CC(C)(C)C)cc1`: 6.85%; for `O=C(c1ccc(F)c(F)c1)N1C[C@H]2CNC[C@H]2C1`: -9.69%.
The same measure for `CC(O)CC(C)(C)CNC(=O)NCc1cccc(-n2cncn2)c1` (centres undefined): 1.22%; for `c1ncc(Nc2nccc(C3CCCCN3CC3CCCCC3)n2)cn1` (centres undefined): -8.23%.
The same measure for `O=C(c1ccccc1)C1CCN(C(=O)CC2COCCN2)CC1` (centres undefined): -13.88%; for `O=C1COC2(CCN(Cc3cccs3)CC2)CN1c1ccsc1`: 55.7%; for `O=C(c1cc2c(s1)CCC2)N1CCN(c2cnccn2)CC1`: -32.45%.
For the molecule `CCn1nc(C)c2nc(C(C)C)nc(NCCCn3cccn3)c21`, the INHIBITION is given as -25.67%.
`CSc1ccc(C(CC(=O)O)NC(=O)c2cc(C)on2)cc1` (centres undefined): the INHIBITION is -70.44%.
The same measure for `NC(=O)C1CCN(C(=O)NCc2ccccc2Cn2cncn2)CC1`: 64.07%; for `CC(C)c1nc2c(n1C)CCN(CC(=O)Nc1cccnc1)C2`: -14.17%.
With `O=S(=O)(c1cccnc1)N1C[C@H]2CC[C@@H](C1)N(Cc1ccccn1)C2`, the INHIBITION is reported as -3.6%.
Consider `O=c1c(=CS(=O)(=O)Nc2ccc(Cl)cc2)[nH]c(=O)n2cccc12`, for which the INHIBITION came to 50.52%.
With `O=S(=O)(c1c(Cl)nc2sccn12)N1CCC2(CCNCC2)C1`, the INHIBITION is listed as 27.17%.
In the case of `Cc1cc(C)n(CC2CCCN2C(=O)c2c[nH]c3ncccc23)n1` (centres undefined), the INHIBITION was -1.56%.
The same measure for `CN1CC(C(=O)NC2(c3ccc(Cl)cc3)CCOCC2)CC1=O` (centres undefined): 3%.
The same measure for `O=C(C1CC1)N1CCN(C(=O)CSc2ccccn2)[C@H]2CS(=O)(=O)C[C@H]21`: -32.88%; for `O=C1CCC(c2ccccc2)(c2ccccc2)CN1CCO`: 22%; for `OCc1c(Cl)ncn1-c1ccc(F)cc1`: 22.43%.
The same measure for `CN(Cc1ccc(Cl)cc1)S(=O)(=O)N(C)Cc1cnn(C)c1`: -2.86%.
In the case of `CCCN1CCN(Cc2cccc(OC)c2)[C@H]2CS(=O)(=O)C[C@H]21`, the INHIBITION is on record as 37.76%.
The same measure for `O=C(NCCc1ccc(Cl)s1)NCc1nnc2n1CCCC2`: -19.35%.
The same measure for `Cc1cccc(N2CCN(C(=O)Cc3ccccc3O)C(C)C2)n1` (centres undefined): 10.49%; for `Cn1cc(C(=O)N2CCCN(C3Cc4ccccc4C3)CC2)cn1`: 55.66%.
The same measure for `Cc1cnc2c(S(=O)(=O)NCC3CCS(=O)(=O)C3)cccc2c1` (centres undefined): -84.03%.
On to `COc1ccccc1CC1CCCN(C(=O)c2cn[nH]c2C)C1` (centres undefined), for which the INHIBITION is given as -62.85%.
The same measure for `CC1COCCN1Cc1nc(-c2ccc(Br)s2)no1` (centres undefined): 17.31%; for `CNC(=O)CCN1CCCC1c1ccccc1Br` (centres undefined): 51.76%.
The same measure for `CCn1ncc(C(=O)NCCc2nc(-c3ccc(C)cc3)n[nH]2)c1C`: -0.21%; for `C=C(C)CNC(=O)C1CCC(=O)N(C2CCCC2)C1` (centres undefined): 2.52%.
The same measure for `CCN(CC)C(=O)CCc1nc(-c2cnn3c(C)cc(C)nc23)no1`: -23.48%; for `CC(C)(C)Oc1ccccc1CNC(=O)C1CCCOC1` (centres undefined): 52.98%; for `Cc1nc[nH]c1CNCc1cccnc1N(C)C1CCCCC1`: -15.91%.
Regarding `Nc1cc(N2CCCC(COc3ccc(F)cc3)C2)nc(N)n1` (centres undefined), the INHIBITION was 17.48%.
The same measure for `CCc1ncc2c(n1)CN(Cc1nnc(CC)o1)CC2`: 9.18%; for `O=C(N1CCCC1)N1CCC2(CC1)CN(c1cccnc1)C(=O)CO2`: 39.86%.
For the molecule `Cn1ccnc1SCC(=O)NCCC1CCCO1` (centres undefined), the INHIBITION is given as -38.4%.
Consider `CNC(=O)C(C)NC(=O)c1cc(COc2ccc(OC)cc2Cl)[nH]n1` (centres undefined), for which the INHIBITION was found to be 55.36%.
On to `Cc1nc(C)n(CC2CCCN(c3ncnc4ccsc34)C2)n1` (centres undefined), for which the INHIBITION was -20.93%.
Regarding `CSCC(=O)N1CCC(Oc2cccc(C)c2)CC1`, the INHIBITION is 10.91%.
In the case of `CCc1cnc(C)nc1NC(C)C(=O)Nc1cc(F)ccc1C` (centres undefined), the INHIBITION is recorded as 20.32%.
The same measure for `Cc1noc(C)c1C(=O)N1Cc2ncn(C)c2C(COCC(C)C)C1` (centres undefined): 25.92%.
As for `CCN1CCC2(CCC1=O)CN(c1ccnc(SC)n1)CCN2C` (centres undefined), the INHIBITION came out at -1.27%.
The same measure for `CCC[C@@H]1CN(C(=O)c2c(F)ccc(C)c2Cl)C[C@H]1C(=O)O`: 2.3%; for `CCc1nc(CC(=O)N2CCC(C(=O)N(CC)CC)CC2)cs1`: -6.37%; for `O=C(CC1CC1)N1CCO[C@H]2[C@H](OCCCn3cccn3)CC[C@@H]21`: 37.74%.
As to `COCC(=O)N1CC[C@]2(O)CCN(C(=O)CCc3ccsc3)C[C@@H]2C1`, the INHIBITION was -11.68%.
The same measure for `Cc1cncc(C2CCCN(Cc3ccncc3)C2)n1` (centres undefined): -33.09%; for `O=C(Cc1ccc2c(c1)CCO2)N1CCCC(n2cccn2)C1` (centres undefined): 52.52%; for `CNc1cc(C)nc(C2COCCN2CCc2ccccc2)n1` (centres undefined): -3.96%.
The same measure for `Cc1ccc(F)cc1S(=O)(=O)NCc1cccc(C(=O)N2CCCC2)c1`: 33.8%; for `c1csc(CN2CCC3(CCOCC3COCC3CC3)CC2)n1` (centres undefined): -23.51%; for `CS(=O)(=O)c1ccc(O[C@H]2COCCN(Cc3ccncc3)C2)cc1`: 50.91%.
Take `COC(=O)c1cccc2nc([C@H]3CCN(C4CCN(C)CC4)C3)oc12`: the INHIBITION stood at 21.06%.
The same measure for `O=C(Cc1ccccc1)N1CCC(c2nnc(-c3ccccn3)o2)CC1`: 11.53%; for `Cc1cc(C2CCCN(C(=O)COc3cc(C)on3)C2)n[nH]1` (centres undefined): 60.64%.
Regarding `Cc1csc(CN2CC[C@H]3C[C@H](c4nc(C)no4)O[C@@H]3C2)n1`, the INHIBITION is listed as 18.32%.
Turning to `CCn1cc(C(=O)N2CCCC(c3noc(C)n3)C2)cn1` (centres undefined), the INHIBITION is 31.46%.
The same measure for `COc1ccc(Cl)cc1C(C(=O)O)N(C)Cc1ccon1` (centres undefined): -35.07%.
Regarding `CCc1noc(C(C)N2CCC(C(=O)Nc3cnn(CC)c3)CC2)n1` (centres undefined), the INHIBITION is recorded as -56.72%.
For the molecule `Cc1cccc(N2CCC3(CCCN(C(=O)c4cccnc4)C3)C2)n1` (centres undefined), the INHIBITION stood at -37.2%.
The same measure for `CCOCCC(=O)Nc1cccc(Cl)c1C(N)=O`: 56.89%; for `Cn1ncc2c1C(COCC1CC1)CN(S(=O)(=O)C1CC1)C2` (centres undefined): 3.63%; for `CCCC(=O)N1CCCCC1c1nc(N(C)C)ncc1-c1cc(C)no1` (centres undefined): -54.53%.
The same measure for `O=C(NCCNc1ncccn1)C1CC(=O)N(Cc2ccccn2)C1` (centres undefined): 35.65%; for `COc1ccccc1-c1cc(C(F)(F)F)c2c(C)nn(CC(=O)O)c2n1`: 31.51%.
In the case of `CSCCCN1CCCC1c1noc(C(C)C)n1` (centres undefined), the INHIBITION was 5.05%.
Consider `Cc1ccc(CN2CCOC3(CCN(C(=O)C4CC=CC4)CC3)C2)cc1`, for which the INHIBITION is on record as -41.1%.
The same measure for `COCCNC(=O)Cn1cc(NC(=O)c2ccc(C(C)(C)C)cc2)cn1`: -38.81%.
As for `CS(=O)(=O)c1ccc(C(=O)NCCNc2ncccn2)cc1`, the INHIBITION is 35.65%.
The same measure for `CN1CCN(c2ncc3c(=O)n(Cc4ccco4)ccc3n2)CC1`: 59.01%.
Consider `O=C(NCc1ccccc1)NCC1CCN(Cc2ccsc2)CC1`, for which the INHIBITION is given as 51%.
The same measure for `CCn1cc(N)c(-c2nnc3n2CCCC3)n1`: -37.89%.
The same measure for `CN(C)Cc1nnc(C2CCCN(c3nc(C(N)=O)cs3)C2)n1C` (centres undefined): 12.29%.
The same measure for `CC1=C(C#N)C(=O)N(C)C(=O)/C1=C\C1=Cc2ccccc2OC1`: 53.81%.
For `CC(C)c1noc(-c2ccc(NCCCN3CCCC(O)C3)nc2)n1` (centres undefined), the INHIBITION stood at 22.57%.
The same measure for `Cc1cccc(NC(=O)C2CCCN2C(=O)c2ccco2)c1C` (centres undefined): 58.53%; for `O=C1CC(c2ccncc2)C2(CCN(Cc3ccc(F)cc3)CC2)N1` (centres undefined): 6.03%; for `CC(C)N1CCO[C@H]2CN(C(=O)c3ccoc3)C[C@H]21`: -17.23%.
The same measure for `Cc1cccc(-c2nc(C)nn2CC(=O)NC(C)C)c1`: -15.28%.
Regarding `Cc1ccc(F)cc1NC(=O)C1CCCN1C(=O)C(C)C` (centres undefined), the INHIBITION is listed as 15.27%.
The same measure for `Cc1[nH]ccc1C(=O)N1CCC2(CC1)c1nc[nH]c1CCN2S(C)(=O)=O`: 0.31%; for `CC(C)CC(O)C1CCN(C(=O)c2ccc(C(F)(F)F)nc2O)CC1` (centres undefined): 72.05%; for `CCOc1nnc(CN2CCC(c3cc4ccccc4[nH]3)CC2)s1`: 38.33%.
The same measure for `Cc1cccc(C)c1OC1CN(C(=O)C2CCCN(C(=O)N(C)C)C2)C1` (centres undefined): 10.04%; for `O=C(NCCC1COc2ccccc2O1)c1ccc(N2CC(O)C2)nc1` (centres undefined): 13.19%.
The same measure for `CC(C)(C)OC(=O)NCC1CCCCN1Cc1ccncc1` (centres undefined): 54.29%; for `CC1(C)O[C@@](C)([C@H]2CC3(CCN(c4cnccn4)CC3)CO2)CC[C@@H]1O`: 4.19%; for `CC(=O)N1CCN(c2nc3c(cnn3C(C)(C)C)c(=O)[nH]2)CC1`: -12.08%.
As for `CCc1nc(C2CCCN2C(=O)c2ccc3c(c2)COC3)no1` (centres undefined), the INHIBITION is 16.18%.
The same measure for `CS(=O)(=O)N1CCC2(CCN(C(=O)c3cccs3)CC2)CC1`: 11.79%; for `COc1cccc(-c2noc(C3CCN(Cc4ccncc4)C3)n2)c1` (centres undefined): -22.79%; for `COc1cc(CNCCn2cc(C)cn2)c2c(c1)CC(C)O2` (centres undefined): -11.26%.
The same measure for `O=C(Nc1cnc2n1CCCC2)c1cccc(-n2cnnc2)c1`: 50.91%; for `CC(=O)N1CCN(C(=O)c2cnc(OC(C)C)c(Cl)c2)CC1`: 55.36%.
The same measure for `Cc1cccc(C2(CNC(=O)CCNS(C)(=O)=O)CCCC2)c1`: 3.9%.
